Data taken from the antibiotic and cytotoxicity screens of Wong et al. (2023).
Hit rate of the full screen: of about 39,000 compounds, about 3,300 (8.5%) were called active. This excerpt belongs to a sample that is enriched for actives.

System: HepG2
Test: cytotoxicity call (relative viability < 0.9)
Settings: 10 µM

SMILES | cytotoxicity call
C[C@@H]1CN([C@H](C)CO)C(=O)Cc2cc(NC(=O)Nc3cccc4ccccc34)ccc2O[C@H]1CN(C)S(=O)(=O)c1ccc(F)cc1 | inactive
C[C@@H]1CN([C@H](C)CO)C(=O)c2cccc(NC(=O)Nc3ccc(F)cc3)c2O[C@H]1CN(C)Cc1ccc(-c2ccccc2)cc1 | active
CC(C)(C)OC(=O)CC[C@]12N=C(c3ccc(OCCCO)cc3)O[C@H]1c1ccccc1CN(C(=O)c1ccccc1)C2=O | inactive
C[C@@H]1CN([C@H](C)CO)C(=O)c2cc(NC(=O)C3CCCCC3)ccc2O[C@H]1CN(C)Cc1ccc(C(F)(F)F)cc1 | inactive
C[C@H]1CN([C@@H](C)CO)S(=O)(=O)c2ccc(C#Cc3ccccc3)cc2O[C@@H]1CN(C)S(C)(=O)=O | inactive
CO[C@H]1C[C@@H](O[C@@H]2/C(C)=C/C[C@@H]3C[C@@H](C[C@]4(CC[C@H](C)[C@@H](C5CCCCC5)O4)O3)OC(=O)[C@@H]3C=C(C)/C(=N/O)[C@H]4OC/C(=C\C=C\[C@@H]2C)[C@]43O)O[C@@H](C)[C@@H]1O | inactive
CC(C)N1C[C@@H](CNCc2ccc(Oc3ccccc3)cc2)Oc2c(NC(=O)c3ccncc3)cccc2C1=O | inactive
Cc1noc(C)c1NC(=O)N(C)C[C@H]1Oc2ccc(NC(=O)Nc3cccc4ccccc34)cc2CC(=O)N([C@@H](C)CO)C[C@H]1C | inactive
O=c1[nH]nc(Br)c(=O)[nH]1 | inactive
C[C@@H]1CCCCO[C@@H](CN(C)S(=O)(=O)c2cccs2)[C@H](C)CN([C@H](C)CO)C(=O)c2cc(NC(=O)c3ccccc3)ccc2O1 | active
C[C@H]1CCCCO[C@H](CN(C)C(=O)Nc2ccc(C(F)(F)F)cc2)[C@@H](C)CN([C@@H](C)CO)C(=O)c2cc(NC(=O)Nc3ccccc3)ccc2O1 | inactive
COc1cc(N2CCC(N(C)C)CC2)ccc1Nc1ncc(Cl)c(Nc2ccccc2P(C)(C)=O)n1 | active
C[C@@H]1CCCCO[C@@H](CN(C)S(=O)(=O)c2cccs2)[C@@H](C)CN([C@H](C)CO)C(=O)c2cc(NC(=O)c3ccccc3)ccc2O1 | inactive
COc1cc2nc(N3CCN(C(=O)c4ccco4)CC3)nc(N)c2cc1OC.Cl | active
C[C@@H]1CCCCO[C@H](CN(C)S(=O)(=O)c2cn(C)cn2)[C@H](C)CN([C@@H](C)CO)C(=O)c2cc(NC(=O)CCCN(C)C)ccc2O1 | inactive
O=C(C[C@@H]1CC[C@H]2[C@@H](COC[C@@H](O)CN2S(=O)(=O)c2ccccc2F)O1)N1CCC(Cc2ccccc2)CC1 | inactive
Cc1noc(C)c1NC(=O)N(C)C[C@@H]1OCCCC[C@H](C)Oc2ccc(NC(=O)Nc3ccc(C(F)(F)F)cc3)cc2C(=O)N([C@@H](C)CO)C[C@@H]1C | active
Cc1noc(C)c1NC(=O)N[C@@H]1C=C[C@H](CC(=O)N2CCN(C)CC2)O[C@H]1CO | inactive
C[C@@H]1CN([C@@H](C)CO)S(=O)(=O)c2ccc(C#CC3CC3)cc2O[C@H]1CN(C)C(=O)c1cccc(F)c1 | inactive
Cc1cc(C)n(C(=O)Cn2cc([N+](=O)[O-])cn2)n1 | inactive
C[C@@H]1CCCCO[C@H](CN(C)S(=O)(=O)c2ccc(F)cc2)[C@H](C)CN([C@@H](C)CO)C(=O)c2cc(NC(=O)c3ccccc3)ccc2O1 | inactive
C[C@@H]1CN([C@@H](C)CO)C(=O)c2cc(NC(=O)Nc3ccc(F)cc3)ccc2O[C@@H]1CN(C)Cc1ccc(C(F)(F)F)cc1 | active
C[C@@H]1CN([C@@H](C)CO)C(=O)Cc2cc(NC(=O)Nc3ccc(F)cc3)ccc2O[C@H]1CN(C)Cc1ccc(Oc2ccccc2)cc1 | active
C[C@H]1CCCCO[C@H](CN(C)Cc2ccc(C(=O)O)cc2)[C@@H](C)CN([C@@H](C)CO)C(=O)c2cc(NS(=O)(=O)c3ccc(F)cc3)ccc2O1 | inactive
